What all share (conditions): 25 µM; exposure: 24-48 hpf
Assay [1] has as its system Danio rerio Tg(wt1b:EGFP) embryo, pronephros. The assay is described as follows: glomerular separation, fold change vs DMSO control; higher = glomeruli further apart (abnormal). A digest of the protocol:
(§1)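 Every feature is expressed as a fold change relative to the averaged DMSO-treated embryos of the same day. The exposure ran from 24 to 48 hpf at 28.5°C, with dechorionated Tg(wt1b:EGFP) zebrafish embryos in HEPES-buffered E3 containing 0.003% PTU, 0.5% DMSO and 25 μM compound. Dorsal pronephros images taken in agarose-filled 96-well plates were reduced to maximum projections, on which 16 reference points were set by hand in Fiji for a macro to compute distances and angles. Values more than 2 SD from the feature mean were not used.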

For assay [2] the test system is unchanged. Briefly: glomerular width (mean of left and right), fold change vs DMSO control; higher = wider glomerulus. A digest of the protocol: as §1
For assay [3] the test system is unchanged. Briefly: fraction of imaged embryos annotated as normal kidney; higher = less nephrotoxic; extreme values may be limits of the assay. A digest of the protocol: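 The read-out is the proportion of embryos in each treatment manually annotated as normal-kidney. Exposure ran from 24 to 48 hpf at 28.5°C in 12-well plates, using dechorionated Tg(wt1b:EGFP) zebrafish embryos in 5 mM HEPES-buffered E3 with 0.003% PTU, 0.5% DMSO and 25 μM compound. For imaging, larvae were anaesthetised with tricaine, positioned dorsally in agarose-filled 96-well plates and captured by widefield fluorescence (470 nm, 10 z-slices), with scoring done on maximum projections.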

Assay [4] shares this test system. The assay is described as follows: pronephric angle neck segment to proximal convoluted tubule (mean of left and right), fold change vs DMSO control; higher = larger pronephric angle. The method, boiled down: as §1

Counter-ions that a name gives are not always drawn. ± gives the standard deviation or the standard deviation of the averaged measurements.

In turn, `NS(=O)(=O)c1cc2c(cc1C(F)(F)F)NCNS2(=O)=O` [Hydroflumethiazide] registered a glomerular separation in assay [1] of 0.97 ± 0.25. Also, the glomerular width in assay [2] came to 1.07 ± 0.035. For the same compound, the “fraction of imaged embryos annotated as normal kidney” value (“fraction of imaged embryos annotated” for short) in assay [3] worked out at 0.727. The “pronephric angle neck segment” value in assay [4] is 1.04 ± 0.14.

The compound `CN1CCCCC1CCN1c2ccccc2Sc2ccc([S+](C)[O-])cc21` (stereo unspecified) [Mesoridazine besylate] came in with a glomerular separation in assay [1] of 1.4 ± 1. This compound also yielded a glomerular width in assay [2] of 0.916 ± 0.033. Also, the “fraction of imaged embryos annotated” value in assay [3] worked out at 0.833. Moreover, in assay [4], the “pronephric angle neck segment” value was found to be 1.02 ± 0.033.

As for `Nc1nc2c(ncn2COC(CO)CO)c(=O)[nH]1` [Ganciclovir], the glomerular separation in assay [1] turned out to be 0.62 ± 0.26. In assay [2], the glomerular width was 1.009 ± 0.0021. Also, the “fraction of imaged embryos annotated” value in assay [3] amounted to 0.917. In addition, the “pronephric angle neck segment” value in assay [4] was determined as 0.998 ± 0.018.

In the case of `CC1(C)[C@@H](OC(=O)CCC(=O)O)CC[C@]2(C)[C@H]3C(=O)C=C4[C@@H]5C[C@@](C)(C(=O)O)CC[C@]5(C)CC[C@@]4(C)[C@]3(C)CC[C@@H]12` [Carbenoxolone disodium salt], the glomerular separation in assay [1] came to 0.718 ± 0.41. Besides, in assay [2], the glomerular width is 1.04 ± 0.031. Further, the “fraction of imaged embryos annotated” value in assay [3] came out at 0.667. For the same compound, in assay [4], the “pronephric angle neck segment” value turned out to be 0.9894 ± 0.0072.

With `CC1CC(OC(=O)C(O)c2ccccc2)CC(C)(C)N1C` (stereo unspecified) [Eucatropine hydrochloride], in assay [1], the glomerular separation came out at 0.748 ± 0.31. For the same compound, the glomerular width in assay [2] amounted to 0.975 ± 0.042. For the same compound, the “fraction of imaged embryos annotated” value in assay [3] amounted to 0.917. Besides, the “pronephric angle neck segment” value in assay [4] was determined as 0.9583 ± 0.0057.

As to `C[C@]12C=CC(=O)C=C1CC[C@@H]1[C@@H]2C(=O)C[C@@]2(C)[C@H]1CC[C@]2(O)C(=O)CO` [Prednisone], the glomerular separation in assay [1] was 1.19 ± 0.48. Moreover, in assay [2], the glomerular width came to 0.972 ± 0.03. In addition, the “fraction of imaged embryos annotated” value in assay [3] came out at 0.833. Further, in assay [4], the “pronephric angle neck segment” value amounted to 1.08 ± 0.065.

Turning to `C[C@H](CCC(=O)O)[C@H]1CC[C@H]2[C@@H]3[C@H](O)C[C@@H]4C[C@H](O)CC[C@]4(C)[C@H]3CC[C@]12C` [Chenodiol], in assay [1], the glomerular separation was determined as 2.11 ± 0.81. The same compound displayed a glomerular width in assay [2] of 0.744 ± 0.025. In addition, the “fraction of imaged embryos annotated” value in assay [3] turned out to be 0.333. For the same compound, in assay [4], the “pronephric angle neck segment” value was found to be 1.04 ± 0.13.

`CC(C)(CO)C(O)C(=O)NCCCO` (stereo unspecified) [Panthenol (D)]: the glomerular separation in assay [1] came to 0.954 ± 0.35. In assay [2], this compound yielded a glomerular width of 1.001 ± 0.0062. In addition, in assay [3], the “fraction of imaged embryos annotated” value stood at 0.75. In addition, the “pronephric angle neck segment” value in assay [4] turned out to be 1.008 ± 0.005.

`Clc1ccc(C(c2ccccc2Cl)C(Cl)Cl)cc1` (stereo unspecified) [Mitotane] yielded a glomerular separation in assay [1] of 0.566 ± 0.18. In assay [2], the glomerular width worked out at 0.969 ± 0.038. For the same compound, in assay [3], the “fraction of imaged embryos annotated” value was found to be 0.909. Also, the “pronephric angle neck segment” value in assay [4] turned out to be 1.05 ± 0.049.

These data come from the supplement of paper PMC7366291.
